Measured values published in the supplement of paper PMC8728848.
The entries come from a sample that favours the strongest signals as a whole.

Columns and labels:
Test in all cases: glycan array binding signal (z-score within array); higher = stronger binding
Details in all cases: glycan notation: IUPAC condensed, linker removed
Fuc(a1-2)Gal = molecular target: Fuc(a1-2)Gal
Outline: (§1)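 Negative Z-scores can be read as non-binding. The Z-score is calculated within each array and then averaged across arrays of one protein sequence at different concentrations or buffers and across linkers. Arrays, 3228 in all, were curated from the Consortium for Functional Glycomics database and kept only where the protein sequence was available.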

[1] = molecular target: Fuc(a1-2)Gal(b1-3)GlcNAc(b1-2)Man(a1-3)[Fuc(a1-2)Gal(b1-3)GlcNAc(b1-2)Man(a1-6)]Man(b1-4)GlcNAc(b1-4)[Fuc(a1-6)]GlcNAc
Outline: as §1

[2] = molecular target: Fuc(a1-2)Gal(b1-3)[Fuc(a1-4)]GlcNAc
Outline: as §1

Fuc(a1-2)Gal(b1-4)Glc = molecular target: Fuc(a1-2)Gal(b1-4)Glc
Outline: as §1

[3] = molecular target: Fuc(a1-2)Gal(b1-4)[Fuc(a1-3)]GlcNAc(b1-2)[Fuc(a1-2)Gal(b1-4)[Fuc(a1-3)]GlcNAc(b1-4)]Man(a1-3)[Fuc(a1-2)Gal(b1-4)[Fuc(a1-3)]GlcNAc(b1-2)Man(a1-6)]Man(b1-4)GlcNAc(b1-4)GlcNAc
Outline: as §1

[4] = molecular target: Fuc(a1-2)[Gal(a1-4)]Gal(b1-4)GlcNAc
Outline: as §1

[5] = molecular target: Fuc(a1-3)[Gal(b1-4)]GlcNAc(b1-2)Man(a1-3)[Fuc(a1-3)[Gal(b1-4)]GlcNAc(b1-2)Man(a1-6)]Man(b1-4)GlcNAc(b1-4)[Fuc(a1-6)]GlcNAc
Outline: as §1

[6] = molecular target: Fuc(a1-3)[Gal(b1-4)]GlcNAc6S
Outline: as §1

[7] = molecular target: Fuc(a1-3)[GalNAc(b1-4)]GlcNAc
Outline: as §1

[8] = molecular target: Gal(a1-3)Gal(b1-3)GlcNAc(b1-2)Man(a1-3)[Gal(a1-3)Gal(b1-3)GlcNAc(b1-2)Man(a1-6)]Man(b1-4)GlcNAc(b1-4)GlcNAc
Outline: as §1

[9] = molecular target: Gal(a1-3)Gal(b1-4)GlcNAc(b1-6)GalNAc
Outline: as §1

Gal(a1-4)Gal(b1-4)Glc = molecular target: Gal(a1-4)Gal(b1-4)Glc
Outline: as §1

[10] = molecular target: Gal(a1-4)Gal(b1-4)GlcNAc(b1-2)Man(a1-3)[Gal(a1-4)Gal(b1-4)GlcNAc(b1-2)Man(a1-6)]Man(b1-4)GlcNAc(b1-4)GlcNAc
Outline: as §1

Gal(b1-3)GalNAc = molecular target: Gal(b1-3)GalNAc
Outline: as §1

[11] = molecular target: Gal(b1-3)GalNAc(a1-3)[Fuc(a1-2)]Gal(b1-4)Glc
Outline: as §1

[12] = molecular target: Gal(b1-3)GalNAc(a1-3)[Fuc(a1-2)]Gal(b1-4)GlcNAc
Outline: as §1

[13] = molecular target: Gal(b1-3)GalNAc(b1-4)Gal(b1-4)Glc
Outline: as §1

[14] = molecular target: Gal(b1-3)GlcNAc(b1-2)Man(a1-3)[GlcNAc(b1-4)][Gal(b1-3)GlcNAc(b1-2)Man(a1-6)]Man(b1-4)GlcNAc(b1-4)GlcNAc
Outline: as §1

[15] = molecular target: Gal(b1-3)[Fuc(a1-4)]GlcNAc(b1-2)Man(a1-3)[Gal(b1-3)[Fuc(a1-4)]GlcNAc(b1-2)Man(a1-6)]Man(b1-4)GlcNAc(b1-4)[Fuc(a1-6)]GlcNAc
Outline: as §1

Gal(b1-4)GlcNAc(b1-2)Man = molecular target: Gal(b1-4)GlcNAc(b1-2)Man
Outline: as §1

[16] = molecular target: Gal(b1-4)GlcNAc(b1-2)Man(a1-3)[Man(a1-6)]Man(b1-4)GlcNAc(b1-4)GlcNAc
Outline: as §1

[17] = molecular target: Gal(b1-4)GlcNAc(b1-2)[Gal(b1-4)GlcNAc(b1-4)]Man(a1-3)[Gal(b1-4)GlcNAc(b1-2)Man(a1-6)]Man(b1-4)GlcNAc(b1-4)GlcNAc
Outline: as §1

[18] = molecular target: Gal(b1-4)GlcNAc(b1-3)Gal(b1-4)Glc
Outline: as §1

Gal6S(b1-3)GlcNAc6S = molecular target: Gal6S(b1-3)GlcNAc6S
Outline: as §1

Gal6S(b1-4)GlcNAc6S = molecular target: Gal6S(b1-4)GlcNAc6S
Outline: as §1

[19] = molecular target: GalNAc(b1-4)GlcNAc(b1-2)Man(a1-3)[GalNAc(b1-4)GlcNAc(b1-2)Man(a1-6)]Man(b1-4)GlcNAc(b1-4)GlcNAc
Outline: as §1

[20] = molecular target: GlcNAc(a1-4)Gal(b1-3)GlcNAc
Outline: as §1

[21] = molecular target: GlcNAc(a1-4)Gal(b1-4)GlcNAc(b1-3)Gal(b1-4)[Fuc(a1-3)]GlcNAc(b1-3)Gal(b1-4)[Fuc(a1-3)]GlcNAc
Outline: as §1

[22] = molecular target: GlcNAc(b1-2)Man(a1-3)[GlcNAc(b1-4)][GlcNAc(b1-2)Man(a1-6)]Man(b1-4)GlcNAc(b1-4)GlcNAc
Outline: as §1

[23] = molecular target: GlcNAc(b1-3)Gal(b1-4)GlcNAc
Outline: as §1

[24] = molecular target: GlcNAc(b1-3)[GlcNAc(b1-4)][GlcNAc(b1-6)]GlcNAc
Outline: as §1

Kdn(a2-3)Gal(b1-4)GlcNAc = molecular target: Kdn(a2-3)Gal(b1-4)GlcNAc
Outline: as §1

[25] = molecular target: Man(a1-2)Man(a1-2)Man(a1-3)Man
Outline: as §1

[26] = molecular target: Man(a1-2)Man(a1-3)[Man(a1-6)]Man(a1-6)[Man(a1-2)Man(a1-3)]Man(b1-4)GlcNAc(b1-4)GlcNAc
Outline: as §1

[27] = molecular target: Man(a1-3)[Man(a1-6)]Man(b1-4)GlcNAc(b1-4)[Fuc(a1-6)]GlcNAc
Outline: as §1

[28] = molecular target: Neu5Ac(a2-3)Gal(b1-4)GlcNAc(b1-2)Man
Outline: as §1

[29] = molecular target: Neu5Ac(a2-3)Gal(b1-4)GlcNAc(b1-3)Gal
Outline: as §1

[30] = molecular target: Neu5Ac(a2-3)Gal(b1-4)GlcNAc(b1-3)Gal(b1-4)GlcNAc(b1-3)GalNAc
Outline: as §1

[31] = molecular target: Neu5Ac(a2-3)Gal(b1-4)GlcNAc(b1-3)Gal(b1-4)GlcNAc(b1-6)[Gal(b1-3)]GalNAc
Outline: as §1

[32] = molecular target: Neu5Ac(a2-3)Gal(b1-4)GlcNAc(b1-3)GalNAc
Outline: as §1

[33] = molecular target: Neu5Ac(a2-3)Gal(b1-4)[Fuc(a1-3)]GlcNAc(b1-3)GalNAc
Outline: as §1

[34] = molecular target: Neu5Ac(a2-3)Gal6S(b1-4)[Fuc(a1-3)]GlcNAc
Outline: as §1

[35] = molecular target: Neu5Ac(a2-6)Gal(b1-4)GlcNAc(b1-3)Gal(b1-4)GlcNAc(b1-3)Gal(b1-4)GlcNAc(b1-2)Man(a1-3)[Neu5Ac(a2-6)Gal(b1-4)GlcNAc(b1-3)Gal(b1-4)GlcNAc(b1-3)Gal(b1-4)GlcNAc(b1-2)Man(a1-6)]GalNAc
Outline: as §1

[36] = molecular target: Neu5Ac(a2-6)Gal(b1-4)GlcNAc(b1-6)[Gal(b1-3)]GalNAc
Outline: as §1

[37] = molecular target: Neu5Ac(a2-6)GalNAc(b1-4)GlcNAc
Outline: as §1

[38] = molecular target: Neu5Ac(a2-6)GlcNAc(b1-4)GlcNAc
Outline: as §1

[39] = molecular target: Neu5Ac(a2-6)GlcNAc(b1-4)GlcNAc(b1-4)GlcNAc
Outline: as §1

[40] = molecular target: Neu5Ac(a2-8)Neu5Ac(a2-3)Gal(b1-3)GalNAc(b1-4)[Neu5Ac(a2-8)Neu5Ac(a2-3)]Gal(b1-4)Glc
Outline: as §1

[41] = molecular target: Neu5Gc(a2-3)Gal(b1-4)[Fuc(a1-3)]GlcNAc
Outline: as §1

B1: B1257 (Bifidobacterium sp) (protein)
chain: MKKSIRLVAAIAALAMTAGISACGSSTNGNQAKSDVTAQDVETALTDTSKNVELTVWAYSAKQMEPTVKAFEKKYPHIKINFVNTGAAGDHFTKFQNVVQAQKDIPDVVQMGANKFQQFAVSGALLNFANDSIEKAWSKLYTKTAWAQVHYAGGLYGAPQDATPLANYVRKDILDEHNLQVPESWEDIYNEGIKLHKEDSNKYMGILGSDISFFTNLYRSVGARLWKVNSVDDVELTMNSGKAKEFTEFLQKCLKDGVLEGGTVFTDEFNRSINDGRYATFINENWMGNTYKEQNPSLKGKMVVAAPPSWKGQPYQSSSVGSMMSVSAACPKEKQAAALAFINWLDSDKDAIQSWQDTNNGNFFMAASVYQDDENQRNKKETDGYYANDDVNAVYFDSMDKVNTDWEYLPFMSQVEVVFNDVIVPQMNENGDLVGAMAKAQQELKTYAKDNGFKVTTDAD
Fuc(a1-2)Gal
  glycan array binding signal (z-score): 23.9
[1]
  glycan array binding signal (z-score): 0.153
[2]
  glycan array binding signal (z-score): -0.158
Fuc(a1-2)Gal(b1-4)Glc
  glycan array binding signal (z-score): 3.8
[3]
  glycan array binding signal (z-score): 0.025
[4]
  glycan array binding signal (z-score): -0.086
[5]
  glycan array binding signal (z-score): 0.166
[6]
  glycan array binding signal (z-score): -0.027
[7]
  glycan array binding signal (z-score): 0.046
[8]
  glycan array binding signal (z-score): 0.027
[9]
  glycan array binding signal (z-score): -0.213
Gal(a1-4)Gal(b1-4)Glc
  glycan array binding signal (z-score): -0.023
[10]
  glycan array binding signal (z-score): 0.48
Gal(b1-3)GalNAc
  glycan array binding signal (z-score): 0.28
[11]
  glycan array binding signal (z-score): 0.314
[12]
  glycan array binding signal (z-score): -0.014
[13]
  glycan array binding signal (z-score): -0.085
[14]
  glycan array binding signal (z-score): 0.324
[15]
  glycan array binding signal (z-score): 0.461
Gal(b1-4)GlcNAc(b1-2)Man
  glycan array binding signal (z-score): -0.056
[16]
  glycan array binding signal (z-score): -0.051
[17]
  glycan array binding signal (z-score): -0.081
[18]
  glycan array binding signal (z-score): 0.301
Gal6S(b1-3)GlcNAc6S
  glycan array binding signal (z-score): -0.051
Gal6S(b1-4)GlcNAc6S
  glycan array binding signal (z-score): -0.133
[19]
  glycan array binding signal (z-score): 1.83
[20]
  glycan array binding signal (z-score): -0.103
[21]
  glycan array binding signal (z-score): 0.11
[22]
  glycan array binding signal (z-score): 0.002
[23]
  glycan array binding signal (z-score): -0.138
[24]
  glycan array binding signal (z-score): -0.13
Kdn(a2-3)Gal(b1-4)GlcNAc
  glycan array binding signal (z-score): -0.061
[25]
  glycan array binding signal (z-score): -0.128
[26]
  glycan array binding signal (z-score): -0.161
[27]
  glycan array binding signal (z-score): -0.128
[28]
  glycan array binding signal (z-score): 0.015
[29]
  glycan array binding signal (z-score): -0.111
[30]
  glycan array binding signal (z-score): -0.094
[31]
  glycan array binding signal (z-score): -0.087
[32]
  glycan array binding signal (z-score): 0.727
[33]
  glycan array binding signal (z-score): 0.158
[34]
  glycan array binding signal (z-score): -0.194
[35]
  glycan array binding signal (z-score): 0.344
[36]
  glycan array binding signal (z-score): -0.046
[37]
  glycan array binding signal (z-score): -0.178
[38]
  glycan array binding signal (z-score): -0.027
[39]
  glycan array binding signal (z-score): -0.081
[40]
  glycan array binding signal (z-score): -0.004
[41]
  glycan array binding signal (z-score): -0.012
